Assay outcomes from PubChem BioAssay.
EPAC1 antag – antagonists of human EPAC1; EPAC1 GEF assay, Rap1b-BODIPY-GDP exchange fluorescence; O95398; Potency, µM (series often up to 115 µM), for inactives: at the highest dose activity change, negative = inhibition, usual class: inhibitors; hit rate 0.14% among 360,000;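 also: plate controls were vehicle for no effect and positive control for full effect; nearly all actives have a fitted effect of over 50% in size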
Rango complex inh – Rango-importin beta binding inhibition. Potency, µM (series often up to 92.2 µM), for the others: at the highest dose inhibition of complex formation. Rango CFP/YFP FRET sensor + importin beta, 45 min. Q14974. hit rate 0.031% among 340,000; calls by dose curve;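 also: 0% = DMSO wells and 100% = buffer wells lacking importin beta; nearly all actives have a fitted effect of over 15% in size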
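FRET biosensor Rango (snurportin 1 IBB between N-terminal EYFP and C-terminal Cerulean), 50 nM in PBS/1 mM DTT/0.02% Tween-20/0.1% BSA, preincubated 5 min RT with compound; 0.125 microM importin beta added, 45 min RT, CFP/YFP FRET ratio read.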
EPAC2 antagonist – EPAC2 (human) antagonism; Q8WZA2; EPAC2 GEF exchange of Rap1B-BODIPY-GDP, fluorescence; Potency, µM (series often up to 114 µM), inactives show top-dose activity, negative = inhibition, usual class: inhibitors; hit rate 0.18% among 360,000; AID 720708; also: % is scaled to controls: 0 for no effect and ±100 for the full control effect; nearly all actives have a fitted effect of over 45% in size
EPAC2 agonist – EPAC2 (human) agonism; Q8WZA2; EPAC2 activation, biochemical qHTS; response scale: 100% = 6.5 mM cAMP response; Potency, µM (highest dose often 154 µM), inactives show top-dose activation, actives largely listed as activators; hit rate 0.079% among 360,000; AID 720711; also: nearly all actives have a fitted effect of over 50% in size
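Readout is BODIPY fluorescence (480 nm excitation, 540 nm emission), which falls as labeled GDP is exchanged off Rap1B. EPAC2 at 100 nM acted on 250 nM RAP1B-BODIPY-GDP with 50 uM GDP present.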
Rango dissoc inh – prevents RanGTP from dissociating the Rango-importin beta complex. AID 540253. hit rate 0.071% among 340,000. Potency, µM (series often up to 46.1 µM), without a hit: at the highest dose activity change, negative = inhibition. Biochemical FRET Rango-importin beta, RanGTP-induced dissociation; calls by dose curve; also: % of control where 0% means no effect; nearly all actives have a fitted effect of over 45% in size
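FRET read at 45 min, room temperature: inhibitors block the CFP/YFP signal rise when RanGTP (0.6 uM Ran, 2 mM GTP, 0.2 uM RCC1) frees Rango (0.1 uM) from importin beta (0.25 uM). Pre-read after 5 min compound exposure flags interference.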
EPAC1 agonist – activates human EPAC1 exchange factor | O95398 | EPAC1 agonist qHTS, biochemical assay; response scale: 100% = response to 6.5 mM cAMP | Potency, µM (doses to about 154 µM), inactives show at the top dose activation, most hits filed as activators | hit rate 0.073% among 360,000 | AID 720707; also: nearly all actives have a fitted effect of over 60% in size
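Read-out is the fluorescence drop as BODIPY-GDP leaves Rap1B (480 nm excitation, 540 nm emission), recorded every 5 minutes over 30 minutes. Reactions held 100 nM EPAC1, 250 nM Rap1B–BODIPY-GDP and 50 uM GDP, with 6.5 mM cAMP setting full activation.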
Active calls of the source: *; ? = inconclusive; . = no result shown; [ ] = another dose, or the depositor's remark. Most compounds without a hit are left out; they make up all but 0.43% or so of the library. Unless noted, calls follow the shape of the dose curve; as a rule, active = well fitted curve in the direction sought with a large enough effect; inconclusive = small, poorly fitted or top-dose-only effect, or another doubt; inactive = no such curve, though single readings can be large; an effect the other way counts as inactive or inconclusive. Potency is read from the fitted curve at half-maximal effect.

SMILES	EPAC1 antag	Rango complex inh	EPAC2 antagonist	EPAC2 agonist	Rango dissoc inh	EPAC1 agonist
CCCCCc1c2c(cc(O)c1C(=O)O)OC(=O)c1c(cc(OC)cc1C(=O)CCCC)O2	50µM*	0%	50µM*	-6%	1%	-11%
O=c1cc(CSc2nc3ccccc3c(=O)[nH]2)c2ccc(O)cc2o1	50µM*	?	-16%	5%	?	-23%
COc1ccc(OC)c(/C=C2\SC(=S)N(Cc3cccnc3)C2=O)c1	4%	?	10%	112µM*	1%	9%
O=C1NC(=S)SC1=Cc1ccc(F)cc1	-21%	-1%	-27%	-5%	11%	-7%
Cc1ccc(S(=O)(=O)N2C(c3ccc(Cl)c(Cl)c3)CC=C(C(=O)O)C2c2ccc(Cl)cc2)cc1 (stereo not given)	-10%	.	63µM*	-7%	.	13%
Cc1[nH]n(-c2ncc(-c3ccc(Cl)cc3)s2)c(=O)c1C(c1ccc(Cl)cc1)C(C#N)C#N (stereo not given)	40µM*	0%	-15%	1%	24%	0%
CC(=O)N1CCN(c2ccc(NCc3ccco3)cc2)CC1	1%	1%	2%	8%	11%	-5%
CCCCCc1c2c(cc(O)c1C(=O)O)OC(=O)c1cc(C(=O)CCCC)c(OC)cc1O2	50µM*	1%	?	4%	3%	-32%
Cc1ccc(S(=O)(=O)N2[C@@H](c3ccc(C(C)(C)C)cc3)C(C(=O)O)=CC[C@H]2c2ccc(C(C)C)cc2)cc1	32µM*	1%	40µM*	-23%	-1%	-48%
O=c1[nH]c(C2CCCN(S(=O)(=O)c3cccc(Cl)c3)C2)nc2c1nnn2Cc1ccc2c(c1)OCCO2 (stereo not given)	-8%	3%	-18%	10%	40%	17%
Cc1cc(C(=O)N/N=C/c2cc(Br)cc(Br)c2OC(=O)c2cccc(F)c2)n[nH]1	-16%	?	-1%	-6%	3.7µM*	5%
CC(=C\C(=O)O)/C(=C\c1cccc2ccccc12)C(=O)O	-28%	0%	4%	4%	-9%	-1%
N#C/C(=C(/O)CSc1ccccn1)c1nc2ccccc2s1	0%	?	-18%	5%	?	10%
O=C(NCC(c1ccco1)N1CCCCC1)c1cccc(NS(=O)(=O)c2ccc(Br)cc2)c1 (stereo not given)	?	3%	-11%	5%	16%	126µM*
N#CC(C(=O)NCc1ccccc1)c1nc2ccccc2nc1N1CCCC1 (stereo not given)	59%	?	115%[57.1 µM]	89µM*	?	16%
COc1cc(C=O)ccc1OS(=O)(=O)c1ccc(NC(C)=O)cc1	0%	0%	14%	-5%	1%	-4%
CN(C)c1ccc(C(=O)/C=C/c2ccc(Br)cc2)cc1	16%	?	4%[57.1 µM]	100µM*	?	4%
Cc1ccc(SC/C(O)=C(\C#N)c2nc3ccccc3s2)cc1	-11%	0%	-26%	10µM*	0%	-3%
CCCCCC/C(C)=C1/SC(=S)NC1=O	-29%	?	-22%	4%	-6%	-3%
Cn1c(=O)c2[nH]c(C3CCC3)nc2n(C)c1=O	15%	1%	2%	0%	6%	10%
Cc1cc(-c2ccccc2C(=O)O)on1	7%	0%	1%	4%	17%	4%
N#Cc1c(NC(=O)c2ccccc2Cl)n(Cc2ccccc2)c2nc3ccccc3nc12	35µM*	?	45µM*	-15%	?	-7%
O=S(=O)(Cc1ccccc1)N1CCC(c2nc(-c3cccs3)no2)CC1	4%	7%	-1%	7%	-10%	14%
